Data on 8 sequences can be found in PMC7862700, “An all-to-all approach to the identification of sequence-specific readers for epigenetic DNA modifications on cytosine”.

Common to all, as to experiment: DAPPL (digital affinity profiling via proximity ligation, sequencing); 10 mM Tris-HCl pH 7.5, 50 mM NaCl, 1 mM DTT, 4% glycerol, room temperature, 30 min; GST-TFs on glutathione beads, 16-mer random dsDNA library, 0.1% formaldehyde crosslink after washing; high values mean tight binding
Settings in all cases: protein: recombinant; tags: N-terminal GST; dsDNA, one strand shown

The target of one experiment is T1, FEV (Homo sapiens, UniProt Q99581 1-238).
T1 sequence: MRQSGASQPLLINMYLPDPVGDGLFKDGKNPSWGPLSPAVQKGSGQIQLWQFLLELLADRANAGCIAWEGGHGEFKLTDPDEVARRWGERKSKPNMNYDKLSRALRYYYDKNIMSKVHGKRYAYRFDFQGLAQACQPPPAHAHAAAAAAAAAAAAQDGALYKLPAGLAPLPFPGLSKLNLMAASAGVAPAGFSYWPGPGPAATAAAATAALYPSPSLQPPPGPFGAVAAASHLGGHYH
In outline:
(§1)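 Binding signal is given per hexamer as its read frequency for a factor divided by its frequency in the tag-only sample. GST-fused human transcription factors were expressed in yeast, captured on glutathione beads, barcoded with DNA and pooled with that sample, then incubated with 200 nmole of a 16-mer random double-stranded DNA library in Tris/NaCl/DTT/glycerol buffer for 30 min at room temperature. The pools were then washed, crosslinked, proximity-ligated, amplified by PCR and sequenced on an Illumina NextSeq500.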

In a further experiment the target is ETV5 (Homo sapiens, UniProt P41161 1-510). In outline: as §1
A further experiment has as its target T2, SPIC (Homo sapiens, UniProt Q8N5J4 1-248).
T2 sequence: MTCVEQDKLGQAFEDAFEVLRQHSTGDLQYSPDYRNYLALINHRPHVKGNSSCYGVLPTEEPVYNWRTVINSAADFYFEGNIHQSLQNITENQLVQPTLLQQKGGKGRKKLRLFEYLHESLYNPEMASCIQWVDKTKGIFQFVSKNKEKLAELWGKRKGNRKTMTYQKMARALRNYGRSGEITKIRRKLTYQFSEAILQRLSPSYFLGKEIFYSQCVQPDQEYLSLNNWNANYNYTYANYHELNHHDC
The gist of the method: as §1

The next experiment concerns the target ELF4 (Homo sapiens, UniProt Q99607 1-663). The gist of the method:
as §1

A further experiment has as its target T3, ELK4 (Homo sapiens, UniProt P28324-2 1-405).
T3 sequence: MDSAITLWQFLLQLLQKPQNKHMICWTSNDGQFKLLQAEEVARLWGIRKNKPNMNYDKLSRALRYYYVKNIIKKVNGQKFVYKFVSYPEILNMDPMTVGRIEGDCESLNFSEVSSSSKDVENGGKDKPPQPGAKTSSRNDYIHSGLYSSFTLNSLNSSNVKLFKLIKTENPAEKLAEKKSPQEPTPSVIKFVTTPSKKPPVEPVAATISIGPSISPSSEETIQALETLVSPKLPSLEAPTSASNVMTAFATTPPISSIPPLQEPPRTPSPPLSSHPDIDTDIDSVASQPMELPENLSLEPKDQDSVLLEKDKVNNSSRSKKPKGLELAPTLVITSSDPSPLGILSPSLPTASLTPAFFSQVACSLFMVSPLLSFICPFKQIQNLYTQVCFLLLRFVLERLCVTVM
The gist of the method:
as §1

For the next experiment, the target named is T4, ETV2 (Homo sapiens, UniProt O00321 1-342).
T4 sequence: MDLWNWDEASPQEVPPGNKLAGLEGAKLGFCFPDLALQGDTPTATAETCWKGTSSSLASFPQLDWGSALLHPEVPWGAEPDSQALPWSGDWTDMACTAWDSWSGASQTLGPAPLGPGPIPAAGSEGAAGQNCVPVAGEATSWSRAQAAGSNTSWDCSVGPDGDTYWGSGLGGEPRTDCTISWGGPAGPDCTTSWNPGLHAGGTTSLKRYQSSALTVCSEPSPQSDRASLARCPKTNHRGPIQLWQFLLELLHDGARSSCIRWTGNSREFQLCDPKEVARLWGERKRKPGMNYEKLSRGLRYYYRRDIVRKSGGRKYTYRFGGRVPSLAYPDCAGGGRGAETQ
The gist of the method: as §1

A further experiment deals with T5, ELF3 (Homo sapiens, UniProt P78545 1-371).
T5 sequence: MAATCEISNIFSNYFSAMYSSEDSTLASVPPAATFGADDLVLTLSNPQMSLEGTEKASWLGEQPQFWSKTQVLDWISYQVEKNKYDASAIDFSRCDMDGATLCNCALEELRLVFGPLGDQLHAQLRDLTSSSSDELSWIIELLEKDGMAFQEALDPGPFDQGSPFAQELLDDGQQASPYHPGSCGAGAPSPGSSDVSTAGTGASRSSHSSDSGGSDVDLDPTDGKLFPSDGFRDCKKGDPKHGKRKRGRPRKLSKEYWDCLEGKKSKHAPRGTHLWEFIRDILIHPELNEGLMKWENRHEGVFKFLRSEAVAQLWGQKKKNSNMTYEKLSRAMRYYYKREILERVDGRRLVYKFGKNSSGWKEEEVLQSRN
The gist of the method: as §1

In the next experiment the target is CRX (Homo sapiens, UniProt O43186 1-299). The gist of the method: as §1
For another experiment, the target named is ETV1 (Homo sapiens, UniProt P50549 1-477). The gist of the method:
as §1

ETV1, sequence (P50549 whole entry): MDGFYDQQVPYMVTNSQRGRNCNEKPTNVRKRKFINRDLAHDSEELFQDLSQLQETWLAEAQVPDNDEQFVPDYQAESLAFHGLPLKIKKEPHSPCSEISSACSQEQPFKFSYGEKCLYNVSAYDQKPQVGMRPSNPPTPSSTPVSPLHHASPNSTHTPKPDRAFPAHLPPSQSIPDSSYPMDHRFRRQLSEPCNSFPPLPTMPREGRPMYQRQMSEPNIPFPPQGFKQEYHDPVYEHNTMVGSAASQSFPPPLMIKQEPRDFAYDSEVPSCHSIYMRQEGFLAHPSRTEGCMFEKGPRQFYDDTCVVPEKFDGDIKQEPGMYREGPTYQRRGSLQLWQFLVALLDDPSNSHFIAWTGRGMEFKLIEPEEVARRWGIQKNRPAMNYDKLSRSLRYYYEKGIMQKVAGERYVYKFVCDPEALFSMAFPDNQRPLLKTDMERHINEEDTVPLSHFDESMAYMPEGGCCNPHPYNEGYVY
CRX, sequence (O43186 whole entry): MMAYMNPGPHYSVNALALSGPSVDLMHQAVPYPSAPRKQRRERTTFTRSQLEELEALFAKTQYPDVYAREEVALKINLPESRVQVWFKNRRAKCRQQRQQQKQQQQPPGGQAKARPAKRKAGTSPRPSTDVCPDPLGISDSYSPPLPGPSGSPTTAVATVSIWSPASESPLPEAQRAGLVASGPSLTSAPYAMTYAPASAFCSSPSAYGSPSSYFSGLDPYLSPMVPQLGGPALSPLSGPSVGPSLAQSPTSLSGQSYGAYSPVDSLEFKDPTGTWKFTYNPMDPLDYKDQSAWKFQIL
ETV5, sequence (P41161 whole entry): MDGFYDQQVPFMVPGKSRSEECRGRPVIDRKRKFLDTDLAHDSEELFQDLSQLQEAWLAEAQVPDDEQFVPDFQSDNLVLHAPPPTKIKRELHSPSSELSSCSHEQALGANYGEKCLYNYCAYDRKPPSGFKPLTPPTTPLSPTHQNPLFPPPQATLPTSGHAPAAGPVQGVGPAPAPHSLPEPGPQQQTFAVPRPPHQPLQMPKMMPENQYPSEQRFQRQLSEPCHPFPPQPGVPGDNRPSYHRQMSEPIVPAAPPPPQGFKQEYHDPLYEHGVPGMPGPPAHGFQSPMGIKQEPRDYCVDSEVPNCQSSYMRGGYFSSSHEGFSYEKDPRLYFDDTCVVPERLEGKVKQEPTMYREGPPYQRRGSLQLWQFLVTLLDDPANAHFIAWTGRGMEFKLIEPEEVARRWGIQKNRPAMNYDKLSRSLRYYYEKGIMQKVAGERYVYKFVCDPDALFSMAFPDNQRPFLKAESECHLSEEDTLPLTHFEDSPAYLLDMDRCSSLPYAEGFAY
ELF4, sequence (Q99607 whole entry): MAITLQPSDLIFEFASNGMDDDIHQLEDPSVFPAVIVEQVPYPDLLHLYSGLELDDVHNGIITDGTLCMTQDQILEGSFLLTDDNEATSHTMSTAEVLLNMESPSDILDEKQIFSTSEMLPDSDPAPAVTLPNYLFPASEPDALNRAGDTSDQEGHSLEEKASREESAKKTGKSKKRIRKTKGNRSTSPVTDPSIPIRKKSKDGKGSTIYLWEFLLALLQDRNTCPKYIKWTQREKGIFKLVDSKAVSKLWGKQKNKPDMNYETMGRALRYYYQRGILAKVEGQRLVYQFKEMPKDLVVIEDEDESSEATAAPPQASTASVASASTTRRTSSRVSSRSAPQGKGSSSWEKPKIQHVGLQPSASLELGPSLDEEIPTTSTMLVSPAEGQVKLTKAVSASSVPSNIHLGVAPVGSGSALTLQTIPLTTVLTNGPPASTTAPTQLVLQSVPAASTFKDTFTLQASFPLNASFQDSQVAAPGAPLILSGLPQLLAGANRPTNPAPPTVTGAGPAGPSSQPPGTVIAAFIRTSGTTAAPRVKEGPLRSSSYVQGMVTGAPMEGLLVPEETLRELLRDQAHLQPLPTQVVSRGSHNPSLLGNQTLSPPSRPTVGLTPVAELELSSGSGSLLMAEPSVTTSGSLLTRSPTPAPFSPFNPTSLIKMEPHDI

As for AAAGGG, the binding signal in the experiment with FEV was 1.11 fold enrichment (6-mer frequency, TF over GST control); with ETV5, 1.21 fold enrichment (6-mer frequency, TF over GST control); in the experiment with SPIC, 1.22 fold enrichment (6-mer frequency, TF over GST control); in the experiment with ELF4, 1.19 fold enrichment (6-mer frequency, TF over GST control); with ELK4, 1.1 fold enrichment (6-mer frequency, TF over GST control); with ETV2, 1.05 fold enrichment (6-mer frequency, TF over GST control). Also, the binding signal in the experiment with ELF3 is 1.25 fold enrichment (6-mer frequency, TF over GST control); with CRX, 1.08 fold enrichment (6-mer frequency, TF over GST control); with ETV1 it was 1.26 fold enrichment (6-mer frequency, TF over GST control).

With CGACGC, the binding signal with ETV5 was 1.07 fold enrichment (6-mer frequency, TF over GST control); with SPIC, 1.09 fold enrichment (6-mer frequency, TF over GST control); with ELF4, 1.09 fold enrichment (6-mer frequency, TF over GST control); in the experiment with ELK4, 1.07 fold enrichment (6-mer frequency, TF over GST control); with ETV2, 1.16 fold enrichment (6-mer frequency, TF over GST control); with ELF3, 1.28 fold enrichment (6-mer frequency, TF over GST control). Besides, in the experiment with ETV1, the binding signal is 1.01 fold enrichment (6-mer frequency, TF over GST control).

As to ATAGGT, the binding signal is 1.08 fold enrichment (6-mer frequency, TF over GST control) in the experiment with ETV5; 1.01 fold enrichment (6-mer frequency, TF over GST control) with SPIC; 1.01 fold enrichment (6-mer frequency, TF over GST control) with ELF4; 1.02 fold enrichment (6-mer frequency, TF over GST control) with ELK4; 1.11 fold enrichment (6-mer frequency, TF over GST control) in the experiment with ETV2; 1.11 fold enrichment (6-mer frequency, TF over GST control) with ELF3. The binding signal in the experiment with ETV1 is 1.03 fold enrichment (6-mer frequency, TF over GST control).

TCACAT: the binding signal is 1.28 fold enrichment (6-mer frequency, TF over GST control) in the experiment with FEV; 1.28 fold enrichment (6-mer frequency, TF over GST control) in the experiment with ETV5; 1.11 fold enrichment (6-mer frequency, TF over GST control) with SPIC; 1.15 fold enrichment (6-mer frequency, TF over GST control) with ELF4; 1.17 fold enrichment (6-mer frequency, TF over GST control) in the experiment with ELK4; 1.32 fold enrichment (6-mer frequency, TF over GST control) with ETV2. Also, the binding signal is 1.21 fold enrichment (6-mer frequency, TF over GST control) in the experiment with ELF3; 1.09 fold enrichment (6-mer frequency, TF over GST control) in the experiment with CRX; 1.21 fold enrichment (6-mer frequency, TF over GST control) with ETV1.

In the case of CAATAG, the binding signal with ETV5 is 1.11 fold enrichment (6-mer frequency, TF over GST control); with SPIC, 1.07 fold enrichment (6-mer frequency, TF over GST control); in the experiment with ELF4, 1.09 fold enrichment (6-mer frequency, TF over GST control); in the experiment with ELK4, 1.15 fold enrichment (6-mer frequency, TF over GST control); with ETV2, 1.01 fold enrichment (6-mer frequency, TF over GST control); with ELF3, 1.2 fold enrichment (6-mer frequency, TF over GST control). The binding signal in the experiment with ETV1 is 1.02 fold enrichment (6-mer frequency, TF over GST control).

CGTTAT: the binding signal with FEV was 1.03 fold enrichment (6-mer frequency, TF over GST control); in the experiment with ETV5 it was 1.15 fold enrichment (6-mer frequency, TF over GST control); with SPIC it was 1.23 fold enrichment (6-mer frequency, TF over GST control); with ELF4, 1.16 fold enrichment (6-mer frequency, TF over GST control); with ELK4 it was 1.15 fold enrichment (6-mer frequency, TF over GST control); with ETV2, 1.21 fold enrichment (6-mer frequency, TF over GST control). For the same sequence, the binding signal was 1.04 fold enrichment (6-mer frequency, TF over GST control) with ELF3 and 1.05 fold enrichment (6-mer frequency, TF over GST control) with CRX.

TGCATA: the binding signal with FEV was 1.13 fold enrichment (6-mer frequency, TF over GST control); with ETV5, 1.14 fold enrichment (6-mer frequency, TF over GST control); with SPIC, 1.17 fold enrichment (6-mer frequency, TF over GST control); with ELF4, 1.2 fold enrichment (6-mer frequency, TF over GST control); with ELK4, 1.13 fold enrichment (6-mer frequency, TF over GST control); in the experiment with ETV2 it was 1.02 fold enrichment (6-mer frequency, TF over GST control). Moreover, the binding signal with ELF3 is 1.03 fold enrichment (6-mer frequency, TF over GST control); with CRX, 1.01 fold enrichment (6-mer frequency, TF over GST control); in the experiment with ETV1, 1.07 fold enrichment (6-mer frequency, TF over GST control).

Regarding GCAATA, the binding signal with ETV5 was 1.07 fold enrichment (6-mer frequency, TF over GST control); in the experiment with SPIC it was 1.16 fold enrichment (6-mer frequency, TF over GST control); with ELF4 it was 1.07 fold enrichment (6-mer frequency, TF over GST control); with ELK4, 1.11 fold enrichment (6-mer frequency, TF over GST control); with ETV2, 1.01 fold enrichment (6-mer frequency, TF over GST control); with ELF3, 1.09 fold enrichment (6-mer frequency, TF over GST control). Also, in the experiment with ETV1, the binding signal was 1.07 fold enrichment (6-mer frequency, TF over GST control).
